# In PubChem BioAssay (EPA / NIEHS):
# Inconclusive results are not listed. Active and inactive are the calls of the source. Rule for the calls: active = hit-call score of the fitted dose curve at least 0.9, where 1 is the maximum; inconclusive = response in the unintended direction; inactive = score below 0.9.
# Biological target: Cellular tumor antigen p53 (Homo sapiens) (UniProt P04637)
# Assay: TOX21_p53_BLA_p5_ratio: Tox21 HCT-116 p53 Agonism Beta-lactamase Assay, Ratio, Phase 5 (AID 2283599)
# In short: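 HCT-116 cells carrying a p53-inducible beta-lactamase reporter were seeded at 4000 cells/well and dosed after 5 h with compound in DMSO (217-fold dilution). After 16 h at 37C, CCF4-AM substrate was added for 2 h, and the 460/530 nm emission ratio was scored as gain-of-signal versus DMSO.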
# Chain of Cellular tumor antigen p53 (Homo sapiens) (P04637 whole entry, looked up): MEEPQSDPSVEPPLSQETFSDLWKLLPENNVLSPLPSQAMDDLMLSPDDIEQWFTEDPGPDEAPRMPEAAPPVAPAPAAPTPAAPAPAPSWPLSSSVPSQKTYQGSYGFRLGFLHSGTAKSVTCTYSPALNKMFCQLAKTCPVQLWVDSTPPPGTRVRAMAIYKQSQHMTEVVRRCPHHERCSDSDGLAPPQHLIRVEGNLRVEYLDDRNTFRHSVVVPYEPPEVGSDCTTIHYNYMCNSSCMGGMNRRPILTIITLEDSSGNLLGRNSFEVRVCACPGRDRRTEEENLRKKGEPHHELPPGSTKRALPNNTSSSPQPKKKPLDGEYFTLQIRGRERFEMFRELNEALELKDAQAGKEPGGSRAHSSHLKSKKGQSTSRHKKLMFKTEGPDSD
row,SMILES,outcome
1,Nc1cccc([N+](=O)[O-])c1,inactive
2,CCN(CC)CCC(=O)N1c2ccccc2Sc2ccc(C(F)(F)F)cc21,inactive
3,O=C1c2ccccc2C(=O)C1c1ccc(F)cc1,inactive
4,N[C@@H](CCC(=O)Nc1ccc([N+](=O)[O-])cc1)C(=O)O,inactive
5,C[N+]1(C)[C@@H]2CC(OC(=O)[C@H](CO)c3ccccc3)C[C@H]1[C@@H]1O[C@@H]12 (stereo partly specified),inactive
6,O=C(C(=O)c1ccco1)c1ccco1,inactive
7,N#CSc1ccc(N)c([N+](=O)[O-])c1,inactive
8,O=C1c2ccccc2C(=O)c2c1ccc(O)c2O,inactive
9,O=C(Nc1cccc(C2=NCCN2)c1)Nc1cccc(C2=NCCN2)c1,inactive
10,C1=CCC2CC=CC2C1 (stereo unspecified),inactive
11,CC1(C)OC(=O)NC1=O,inactive
12,CCC(CO)(CO)CO,inactive
13,CCC(C)(CN(C)C)OC(=O)c1ccccc1 (stereo unspecified),inactive
14,N[C@H](C(=O)O)[C@@H](O)c1ccc(O)c(O)c1,inactive
15,FC(F)(F)c1cccc(Cl)c1,inactive
16,CC(C)C(=O)O,inactive
17,CC(=O)N[C@@H](Cc1ccc(O)cc1)C(=O)O,inactive
18,CN1CCN(c2c(F)cc3c(=O)c(C(=O)O)cn4c3c2OCN4C)CC1,inactive
19,C=CCOC(=O)CCCCCCCC,inactive
20,Nc1nc2c(ncn2COC(CO)CO)c(=O)[nH]1,inactive
21,O=C1NC(=O)c2cc([N+](=O)[O-])ccc21,inactive
22,CCC(C)(C)CC,inactive
23,CC(Cc1cccc(C(F)(F)F)c1)NCCOC(=O)c1ccccc1 (stereo unspecified),inactive
24,C1CSCCS1,inactive
25,CC(=O)Nc1cccc(N)c1,inactive

# System: not listed separately
# Assay: TOX21_p53_BLA_p5_viability: Viability Assessment in the Tox21 HCT-116 p53 Agonism Beta-lactamase Assay, Phase 5 (AID 2283600)
# In short: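 HCT-116 p53 beta-lactamase reporter cells, 4000/well, were exposed to compound (pin transfer, 217-fold dilution) for 16 hours at 37C. Cellular ATP was read by CellTiter-Glo luminescence after 30 min at room temperature.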
row,SMILES,outcome
1,Nc1cccc([N+](=O)[O-])c1,inactive
2,C[N+]1(C)[C@@H]2CC(OC(=O)[C@H](CO)c3ccccc3)C[C@H]1[C@@H]1O[C@@H]12 (stereo partly specified),inactive
3,O=C(C(=O)c1ccco1)c1ccco1,inactive
4,O=C1c2ccccc2C(=O)c2c1ccc(O)c2O,inactive
5,C1=CCC2CC=CC2C1 (stereo unspecified),inactive
6,CC1(C)OC(=O)NC1=O,inactive
7,CCC(CO)(CO)CO,inactive
8,N[C@H](C(=O)O)[C@@H](O)c1ccc(O)c(O)c1,inactive
9,FC(F)(F)c1cccc(Cl)c1,inactive
10,CC(C)C(=O)O,inactive
11,CC(=O)N[C@@H](Cc1ccc(O)cc1)C(=O)O,inactive
12,C=CCOC(=O)CCCCCCCC,inactive
13,Nc1nc2c(ncn2COC(CO)CO)c(=O)[nH]1,inactive
14,O=C1NC(=O)c2cc([N+](=O)[O-])ccc21,inactive
15,CC(Cc1cccc(C(F)(F)F)c1)NCCOC(=O)c1ccccc1 (stereo unspecified),inactive
16,C1CSCCS1,inactive
